Screening results as filed in PubChem BioAssay.
CRFR2-BP antag – CRF-BP/CRF-R2 complex antagonism; HEK293 CRF-R2/CRF-BP, CRF-induced calcium fluorescence; inhibition, % at 11.8 µM; 350,000 compounds, 0.59% hits; AID 588475;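 active = inhibition of the ligand-induced calcium signal above about 50% at the single tested concentration, limit read from the data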
MEKK2wt PB1 HTS – raises or lowers MEK5 binding to wildtype human MEKK2 PB1 domain | Q9Y2U5 | bead flow cytometry, Alexa488-MEK5 binding to MEKK2 WT; actives lie on both sides | binding response (% of control), % at 10 µM | 290,000 compounds, 1.1% hits | AID 1531; in the data active = binding response below about 67% or above about 130%
MEKK2mut PB1 HTS – signal of MEK5 binding to mutant human MEKK2 PB1 domain | bead flow cytometry, Alexa488-MEK5 binding to MEKK2 mutant | percent response, % at 10 µM | 290,000 compounds, 0.35% hits | AID 1530; in the data active = percent response above about 24%, passing the limit was not always enough
ABCB6 inh MLPCN – blocks the human ABCB6 transporter | 360,000 compounds, 0.19% hits | fluorescence ratio to DMSO, % at 10 µM | Q9NP58 | K562-ABCB6 porphyrin accumulation, flow cytometry, 1 h; active compounds read low;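 active = fluorescence ratio to DMSO below 75%, the collection mean minus 3 SD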;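 note: signal is porphyrin accumulated inside mitochondria; 100% equals median channel fluorescence of DMSO control wells; lower ratio means ABCB6 inhibition with less porphyrin fluorescence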
Target sequence (Q9NP58 whole entry, looked up): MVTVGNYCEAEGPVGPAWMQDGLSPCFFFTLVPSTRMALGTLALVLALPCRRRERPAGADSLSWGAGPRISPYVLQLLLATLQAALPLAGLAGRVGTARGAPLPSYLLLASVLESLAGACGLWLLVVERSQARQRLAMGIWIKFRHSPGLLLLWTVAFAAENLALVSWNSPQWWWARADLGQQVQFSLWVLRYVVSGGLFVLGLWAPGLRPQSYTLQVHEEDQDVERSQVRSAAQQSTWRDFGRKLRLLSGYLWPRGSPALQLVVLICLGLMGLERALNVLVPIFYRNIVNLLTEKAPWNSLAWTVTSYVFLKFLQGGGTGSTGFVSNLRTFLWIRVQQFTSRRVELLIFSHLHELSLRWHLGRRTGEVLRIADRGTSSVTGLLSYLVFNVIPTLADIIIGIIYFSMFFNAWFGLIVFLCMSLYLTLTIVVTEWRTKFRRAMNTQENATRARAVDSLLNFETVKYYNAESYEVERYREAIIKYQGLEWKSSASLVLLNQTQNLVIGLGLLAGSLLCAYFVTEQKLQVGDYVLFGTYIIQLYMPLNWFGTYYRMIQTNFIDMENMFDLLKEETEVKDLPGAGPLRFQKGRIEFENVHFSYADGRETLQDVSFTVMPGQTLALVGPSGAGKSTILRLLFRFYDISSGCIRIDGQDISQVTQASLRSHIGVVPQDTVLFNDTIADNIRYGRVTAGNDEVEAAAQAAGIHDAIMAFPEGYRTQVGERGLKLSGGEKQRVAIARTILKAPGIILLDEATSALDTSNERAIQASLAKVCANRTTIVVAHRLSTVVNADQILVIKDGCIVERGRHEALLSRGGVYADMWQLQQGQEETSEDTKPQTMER
MEKK3 PB1 HTS – raises or lowers MEK5 binding to the human MEKK3 PB1 domain. Q99759. bead-based flow cytometry, Alexa488-MEK5 binding to MEKK3; actives lie on both sides; 0 = blocked by unlabeled MEK5, 100 = vehicle. binding response (% of control), % at 10 µM. 290,000 compounds, 1.4% hits;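 active = binding response more than 3 SD above or below the average of its plate-row segment, actives on both sides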;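 note: Alexa488 bead fluorescence after subtracting the streptavidin-only scavenger bead signal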
CRFR2-BP ag – agonists of human CRF-binding protein/CRF-R2 receptor complex; 350,000 compounds, 0.46% hits; AID 588473; activation, % at 13.2 µM; HEK293 CRF-R2/CRF-BP, calcium dye fluorescence (FLIPR); percent of saturating CRF peptide response;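 active = activation of at least 50%, plus an integration ratio under a set limit after plate pattern correction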;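 note: plate controls were neutral control wells without compound for no effect and CRF at EC100 for full effect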
MEKK2wt confirm – raises or lowers MEK5 binding to wildtype human MEKK2, retest | shares compounds with MEKK3 PB1 HTS | bead flow cytometry, Alexa488-MEK5 binding to MEKK2 WT; actives lie on both sides | binding response (% of control), % at 10 µM | 5,900 compounds, 2.4% hits | AID 1892; in the data active = binding response below about 16% or above about 210%; inactive = in between
MEKK2mut confirm – signal of MEK5 binding to mutant human MEKK2, retest; shares compounds with MEKK3 PB1 HTS; bead flow cytometry, Alexa488-MEK5 binding to MEKK2 mutant; percent response, % at 10 µM; 5,900 compounds, 2% hits; AID 1893; in the data active = percent response mostly above about 71%, no sharp cut-off; inactive = mostly below about 38%;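 note: higher means compound restores mutant binding toward wildtype level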
MEKK3 confirm – confirmation of inhibitors of MEK5 binding to human MEKK3; shares compounds with MEKK3 PB1 HTS; bead flow cytometry, Alexa488-MEK5 binding to MEKK3; active compounds read low; binding response (% of control), % at 10 µM; 5,900 compounds, 1.8% hits;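 active = binding response below 72% of control, or above a set upper limit, though filed actives all read lower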;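 note: 100% = DMSO only wells and 0% = binding blocked by excess unlabeled MEK5; lower values mean stronger disruption of MEK5 binding to MEKK3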
Numbers without * were called inactive; / = not tested or not shown; [ ] = remark or other dose. Most compounds without a hit are left out; they make up all but 2.9% or so of the library.

SMILES | CRFR2-BP antag | MEKK2wt PB1 HTS | MEKK2mut PB1 HTS | ABCB6 inh MLPCN | MEKK3 PB1 HTS | CRFR2-BP ag | MEKK2wt confirm | MEKK2mut confirm | MEKK3 confirm
Cc1cc(C(=O)CSc2nnc(C3CC3)n2C2CC2)c(C)n1C(C)C | 8 | / | / | 100 | / | 1 | / | / | /
CC(C)(C)OC(=O)N1CCC(C(=O)Nc2cccc(C(=O)NC3CC3)c2)CC1 | 1 | / | / | 96 | / | 0 | / | / | /
COC(=O)[C@]12CCCCC=C1N(Cc1ccccc1)C(=O)[C@H](CC(=O)NCCC(C)C)C2 | / | / | / | 96 | / | / | / | / | /
Cn1c(=O)c2c(ncn2CC(=O)OCC(=O)Nc2cc(Cl)ccc2C#N)n(C)c1=O | 17 | / | / | 94 | / | 0 | / | / | /
COc1ccc(C2C(C(=O)N3CCCCC3)CC(=O)N2c2ccc(OC)cc2)cc1 (stereo not given) | 0 | 118 | 4 | 87 | 127* | 1 | 95 | -8 | 95
C=CCN1c2ccccc2[C@]23C[C@@H](C(=O)OC)N(C(=O)c4cc(C)oc4C)C2=NC(C(=O)OC)=C(C(=O)OC)[C@H]13 | 7 | 147* | 2 | / | 127 | 0 | 94 | -4 | 93
COc1ccccc1NC(=O)N1CCCC1C(=O)Nc1nnc(C(C)C)s1 (stereo not given) | 6 | 3.0*[inhibitor] | -14 | 97 | 3.0*[inhibitor] | 1 | 108 | 10 | 106
COc1ccc2nc(N(CCN(C)C)C(=O)c3ccc(C(=O)c4ccccc4)cc3)sc2c1 | -6 | 146* | 24* | 111 | 108 | 0 | 148 | 18 | 102
CCCCOc1ccc(N2C(=O)CC(NCCc3ccc(S(N)(=O)=O)cc3)C2=O)cc1 (stereo not given) | -6 | 119 | 5 | 103 | 122* | 0 | 111 | 7 | 105
C=CCN1CCN(C(=O)c2ccc3c(c2)OCO3)CC1 | -9 | 111 | 6 | 94 | 105 | 0 | / | / | /
CN(C)S(=O)(=O)c1cccc(NC(=O)CSc2nc3ccccc3n2-c2ccccc2)c1 | 42 | 110 | -1 | 96 | 153* | 1 | 104 | -3 | 104
Cc1ccc2nc(SCC(=O)Nc3cccc(F)c3)nc(=O)n2c1 | 8 | / | / | 100 | / | 0 | / | / | /
O=C(c1ccc(S(=O)(=O)Nc2ccccc2F)cc1)N1CCCC1 | -1 | / | / | 101 | / | 0 | / | / | /
O=C(CNc1cc(S(=O)(=O)N2CCOCC2)ccc1NCC1CCCO1)Nc1ccc(C(F)(F)F)cc1 (stereo not given) | 15 | / | / | 82 | / | -1 | / | / | /
CSc1nc2ccccc2n1Cc1cccc([N+](=O)[O-])c1 | 4 | 108 | 1 | 102 | 152* | -1 | 100 | -5 | 103
COc1ccc(C)cc1NC(=O)CSc1nc(=O)n(CCCN2CCOCC2)c2c1CCCC2 | -5 | / | / | 100 | / | 0 | / | / | /
COc1ccc(NC(=O)c2cc(-c3cc(C)cc(C)c3O)n[nH]2)cc1Cl | -51 | 167* | 9 | 92 | 107 | 1 | 150 | 16 | 102
O=C(OCCN1C(=O)c2ccccc2C1=O)c1cc(S(=O)(=O)N2CCOCC2)ccc1F | -21 | 107 | 2 | 93 | 105 | 2 | / | / | /
CC(C)c1ccc(C(=O)OCC(=O)Nc2cccc(S(=O)(=O)NC3=NCCC3)c2)cc1 | 4 | / | / | 98 | / | 2 | / | / | /
CCOC(=O)N1CCC(NC(=O)C2CCN(S(=O)(=O)c3ccc4c(c3)oc(=O)n4C)CC2)CC1 | 3 | 90 | -11 | 95 | 111 | -2 | / | / | /
O=C(CSc1nc2c(c(=O)n1-c1ccc(F)cc1)SCC2)NCc1ccco1 | -5 | 120 | 4 | 80 | 124* | -1 | 103 | -1 | 100
Cc1ccc(CNC(=O)CNS(=O)(=O)c2ccc(Br)s2)cc1 | -2 | 103 | 4 | 99 | 102 | 1 | / | / | /
